From ChEMBL document CHEMBL4513135, “CO-ADD screening of IQOG CSIS (Spain) compounds”
Results with a measured potency or affinity are listed apart.

test system: Cryptococcus neoformans; settings: Concentration 32 ug.mL-1; ASSAY_TEST Inhibition of Fungal Growth; detection method Resazurin; Absorption (OD600-OD570); plate type 384well; NBS; CORNING #3640

| SMILES | Inhibition |
| --- | --- |
| CN1C/C(=C\Br)n2c1c(C#N)cc(C#N)c2=O | -48.49% |
| CC(=O)Oc1ccc(C=C2N=C(c3ccccc3)OC2=O)c(OC(C)=O)c1 | -6.54% |
| COc1[nH]c(=O)ccc1C#N | -56.43% |
| CC1=N/C(=C(\C)c2ccccc2)C(=O)O1 | -3.17% |
| COC(=O)C(C#N)=Cc1ccccc1 | -2.58% |
| Cn1ccnc1C1C2=C(CC(C)(C)CC2=O)Oc2nc3c(c(N)c21)CCCC3 (stereo not given) | -60.42% |
| C#CCN(C)Cc1cc2cc(OCCCC3CCN(Cc4ccc(OC)c5ncccc45)CC3)ccc2n1C | -73.89% |
| O=C1NC(=S)N/C1=C\c1ccccc1 | -1.21% |
| C#CCNc1nc(NCC#C)c(C#N)cc1C#N | 23.66% |
| Cl.OCCCC1CCNCC1 | -1.05% |
| O=C(N/N=C/Cc1ccccc1)c1cc2ccccc2n1Cc1ccccc1 | -1.83% |
| Nc1c2c(nc3c1CC(c1c(Cl)cccc1Cl)C(=O)N3)CCCC2 (stereo not given) | -92.02% |
| COc1cccc(C2c3c(nc4c(c3N)CCCC4)Oc3ccc4ccccc4c32)c1 (stereo not given) | -0.19% |
| COc1ccc2c(c1)cc(/C=C/[N+](=O)[O-])n2C | 4.17% |
| O=C1NC(=O)C(=Cc2ccccc2)N1 | -1.42% |
| CCOC(=O)N/N=C/c1ccccc1 | -5.96% |
| N#Cc1cc(C#N)c(Cl)nc1N | -5.53% |
| N#Cc1c(N)nc(N)c(C#N)c1-c1ccccc1 | -29.88% |
| COc1ccc2cc(C3C4=C(CC(C)(C)CC4=O)Oc4nc5c(c(N)c43)CCCCC5)c(Cl)nc2c1 (stereo not given) | -4.18% |
| CNC(=O)c1cc2cc(OCc3ccccc3)ccc2n1C | -45.34% |

| SMILES | Inhibition |
| --- | --- |
| CN(C)c1cccc(C(=O)c2cccc(N(C)C)c2)c1 | -8.01% |
| C/C(Cc1ccccc1)=N/NC(=O)c1c[nH]c2ccc(O)cc12 | 4.37% |
| N#Cc1cc(C#N)c(Cl)nc1Cl | 24.8% |
| Cn1ccnc1C1c2c(nc3c(c2N)CCC3)Oc2ccc3ccccc3c21 (stereo not given) | -36.13% |
| COc1ccccc1C1C(C#N)=C(N)Oc2c1ccc1ccccc21 (stereo not given) | -34.5% |
| Cl.ClCCCN1CCCC1 | -0.84% |
| Cn1c(C(=O)N2CCOCC2)cc2cc(OCCCC3CCN(Cc4ccccc4)CC3)ccc21 | -96.05% |
| C#CCN(C)c1nc(NCC2CCN(Cc3ccccc3)CC2)c(C#N)c(-c2ccccc2)c1C#N | -3.47% |
| CC1CC(=O)Nc2c1c(Cl)nc1nc3c(c(N)c21)CCCC3 (stereo not given) | -92.92% |
| C=C1CN(C)c2c(C#N)c(-c3ccccc3)c(C#N)c(=O)n21 | -24.16% |
| CC(=O)Oc1ccc(C=C2N=C(c3ccccc3)OC2=O)cc1 | -12.33% |
| C=CCNCc1cc2cc(OCCCC3CCN(Cc4ccccc4)CC3)ccc2[nH]1.O.O=C(O)C(=O)O.O=C(O)C(=O)O | -57.95% |
| C#CCN(C)Cc1cc2cc(OCc3ccccc3)ccc2n1C.O=C(O)C(=O)O | -91.88% |
| CC(C)(C)OC(=O)N[C@H]1CC[C@H](O)CC1 | -36.58% |
| O=c1oc2cc(O)ccc2cc1-c1ccccc1 | -4.62% |
| O[C@H]1CC[C@H](NCc2ccccc2)CC1 | -37.74% |
| N#Cc1cc2c(N)c3c(nc2nc1Cl)CCN(Cc1ccccc1)C3 | -88.69% |
| CC1Cc2c(nc3c(c2N)CCCC3)NC1=O (stereo not given) | -61.31% |
| CC(=O)NC(=Cc1ccccc1)C(=O)O | -0.91% |
| C#CCN1CCc2nc3nc(NC4CCN(Cc5ccccc5)CC4)c(C#N)cc3c(N)c2C1 | -17.48% |
